Composite z-score and z-score data for 4 compounds are collected here from PubChem BioAssay.

The test system of experiment [1] is Wnt5a (protein binding on small-molecule microarray). Nature of the experiment: small molecules binding Wnt5a protein – biophysical, small-molecule microarray, 635/667 nm fluorescence, primary screen (AID 1142).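 Note: fluorescence read at 667 nm with signal to noise per printed feature.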 Conditions: 635 nm fluorescence, higher = more signal.
Experiment [2] is described as follows: ATP-based viability of Huh7 replicon cells – cell-based, CellTiter-Glo luminescence, basal, 48 h, cytotoxicity control for HCV replication inhibitor project, primary screen (AID 1143).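 Note: Huh7 hepatoma cells carrying a hepatitis C replication reporter with no stimulus; test concentration not given here.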 The settings on record: higher = more signal, called active from +8 up or from −8 down. (A replicon is a self-replicating genome or part of one, used to study replication in cells.)

Experiment [3] in a line: Pseudomonas biofilm growth suppression – PAO1 strain, BacTiter-Glo luminescence, LB-PBS, primary screen (AID 1144). Conditions: P. aeruginosa PAO1 biofilm, 12 h, higher = more signal.
The nature of experiment [4]: basal CRE-LacZ reporter activity in PC12 – cell-based, unstimulated, primary screen (AID 1145). The settings on record: no forskolin, luminescence, 4.5 h, higher = more signal, called active from +8 up or from −8 down.
Experiment [5] in a line: forskolin-driven CRE-LacZ activity in PC12 – cell-based, CRE-LacZ reporter, forskolin-stimulated, primary screen (AID 1146).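 Note: PC12 cells with 6xCRE LacZ reporter stimulated by forskolin 10 µM; beta-galactosidase reporter signal reflecting CREB driven transcription.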 Conditions: luminescence, 4.5 h, higher = more signal, called active from +8 up or from −8 down.
The target in experiment [6] is Streptavidin (Streptomyces avidinii) (UniProt P22629). Nature of the experiment: compounds binding control protein streptavidin – biophysical, small-molecule microarray, 635/667 nm fluorescence, artefact control for SMM compound annotation, primary screen (AID 1147).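 Note: signal reflects streptavidin binding to arrayed compounds as a control protein.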 The settings on record: higher = more signal.
Chain of Streptavidin (Streptomyces avidinii) (P22629 whole entry, looked up): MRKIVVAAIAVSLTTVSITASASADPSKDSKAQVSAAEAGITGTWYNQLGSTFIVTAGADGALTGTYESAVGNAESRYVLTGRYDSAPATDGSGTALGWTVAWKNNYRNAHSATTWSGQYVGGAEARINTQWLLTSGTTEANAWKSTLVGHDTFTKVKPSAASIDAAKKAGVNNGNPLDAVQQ
Experiment [7] can be described thus: probe aInhba binding on compound microarray – biochemical, small-molecule microarray, 635/667 nm fluorescence, primary screen (AID 1148).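 Note: score merges 667nm spot fluorescence with signal-to-noise for antibody binding to printed compounds.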 Conditions: higher = more signal.
For experiment [8], the target named is Torsin-1A (Homo sapiens) (UniProt O14656). Nature of the experiment: TOR1A wild-type binding on microarray – cell lysate, small-molecule microarray, lysate, 635/667 nm, primary screen (AID 1149). The settings on record: COS7 hTOR1A-WT lysate, 635 nm fluorescence, higher = more signal.
Chain of Torsin-1A (Homo sapiens) (O14656 whole entry, looked up): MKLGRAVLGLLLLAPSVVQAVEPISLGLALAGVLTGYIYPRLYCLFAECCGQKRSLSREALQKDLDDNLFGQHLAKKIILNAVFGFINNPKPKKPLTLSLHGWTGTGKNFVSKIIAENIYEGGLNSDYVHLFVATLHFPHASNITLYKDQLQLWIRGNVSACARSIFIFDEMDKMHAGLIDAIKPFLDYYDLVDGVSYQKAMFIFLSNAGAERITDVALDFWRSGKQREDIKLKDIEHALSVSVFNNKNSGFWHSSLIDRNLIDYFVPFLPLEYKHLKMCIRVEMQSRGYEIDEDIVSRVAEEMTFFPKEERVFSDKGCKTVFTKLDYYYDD
Experiment [9] shares this target. Nature of the experiment: torsin A mutant lysate binding on microarrays – cell lysate, small-molecule microarray, COS7 lysate, 635/667 nm fluorescence, primary screen (AID 1150).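 Note: score pools 667 nm emission and signal to noise measuring lysate protein binding.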 Conditions: COS7 hTOR1A mutant lysate, 635 nm fluorescence, higher = more signal.
The test system of experiment [10] is Sonic hedgehog protein (Shh). Nature of the experiment: Sonic hedgehog microarray binding compounds – biochemical, small-molecule microarray, 635/667 nm fluorescence, primary screen (AID 1151).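 Note: Shh protein binding to compounds spotted on small-molecule microarray slides; score combines spot fluorescence intensity with signal-to-noise across triplicate slides.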 The settings on record: 635 nm fluorescence, higher = more signal.
The nature of experiment [11]: optical density shifts of acrAB sulA E. coli – strain DRC41, OD650, 48 h, E. coli filamentation inducer project, primary screen (AID 1152).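 Note: E. coli MC1000 strain DRC41 lacking acrAB efflux pump and sulA.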 The settings on record: higher = more signal, called active from +8 up or from −8 down.
Experiment [12] is described as follows: probe aLefty1 binding on compound microarray – biochemical, small-molecule microarray, 635/667 nm fluorescence, primary screen (AID 1153).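 Note: score merges spot fluorescence with signal-to-noise ratio from the scanned slide images.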 The settings on record: higher = more signal.
Experiment [13] can be described thus: plasmodial surface anion channel blockers, osmotic lysis – cell-based, P. falciparum Indochina, OD700, 1 h, primary screen (AID 1154). The settings on record: P. falciparum Indochina infected RBC osmotic lysis, higher = more signal, called active from +8 up or from −8 down.
Experiment [14] can be described thus: plasmodial surface anion channel blockers, osmotic lysis – cell-based, P. falciparum Indochina, OD700, 2 h, primary screen (AID 1155).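 Note: lysis reports solute entry through the parasite surface anion channel PSAC.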 Conditions: P. falciparum Indochina infected erythrocytes, higher = more signal, called active from +8 up or from −8 down.
Experiment [15] in a line: changes in parasitized red cell lysis, either direction – P. falciparum Indochina, OD700, 3 h, PSAC antagonist project, primary screen (AID 1156). Conditions: P. falciparum-infected erythrocytes, osmotic lysis, higher = more signal, called active from +8 up or from −8 down.
Experiment [16] is described as follows: plasmodial surface anion channel blockers, osmotic lysis – cell-based, P. falciparum Indochina, OD700, 18 h, primary screen (AID 1157). Conditions: P. falciparum Indochina infected erythrocytes, osmotic lysis OD700, 18 h; higher = more signal, called active from +8 up or from −8 down.
Experiment [17] is described as follows: S6 kinase pathway phospho-S6 level changes – cell-based, A549, cytoblot, luminescence, serum-stimulated, primary screen (AID 1158).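 Note: serum-stimulated A549 lung adenocarcinoma cells; signal is phosphorylated S6 detected by cytoblot immunostaining with HRP secondary.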 Conditions: 5 h, higher = more signal.
Experiment [18] concerns the target NADPH oxidase 2 (Homo sapiens) (UniProt P04839). Nature of the experiment: compounds shifting NOX2 Amplex Red fluorescence – cell-based, HEK293-NOX2, PMA-stimulated, NOX inhibitor project, primary screen (AID 1159). Note: test concentration not given here. Conditions: 45 min, higher = more signal, called active from +8 up or from −8 down.
For experiment [19], the target named is NADPH oxidase 4 (Homo sapiens) (UniProt Q9NPH5). Nature of the experiment: compounds shifting NOX4 Amplex Red fluorescence – cell-based, HEK293-NOX4, tetracycline-induced, NOX inhibitor project, primary screen (AID 1160). The settings on record: HEK293-NOX4, Amplex Red H2O2 fluorescence, 45 min; higher = more signal, called active from +8 up or from −8 down.
Chain of NADPH oxidase 4 (Homo sapiens) (Q9NPH5 whole entry, looked up): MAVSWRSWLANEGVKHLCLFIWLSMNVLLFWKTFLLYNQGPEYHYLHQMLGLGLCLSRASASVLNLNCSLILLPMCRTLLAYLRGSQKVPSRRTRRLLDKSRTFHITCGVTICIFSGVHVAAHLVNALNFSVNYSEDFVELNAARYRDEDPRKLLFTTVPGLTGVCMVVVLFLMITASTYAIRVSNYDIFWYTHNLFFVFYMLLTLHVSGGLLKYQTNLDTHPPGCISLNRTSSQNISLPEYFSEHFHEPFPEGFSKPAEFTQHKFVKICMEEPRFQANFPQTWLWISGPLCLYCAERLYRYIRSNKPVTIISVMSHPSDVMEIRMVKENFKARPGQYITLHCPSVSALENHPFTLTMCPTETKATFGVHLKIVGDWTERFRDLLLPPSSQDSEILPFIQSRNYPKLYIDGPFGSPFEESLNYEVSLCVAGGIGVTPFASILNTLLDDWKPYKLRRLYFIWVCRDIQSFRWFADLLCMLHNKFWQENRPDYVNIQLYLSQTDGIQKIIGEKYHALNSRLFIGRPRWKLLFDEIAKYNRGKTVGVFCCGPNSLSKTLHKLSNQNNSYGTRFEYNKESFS

Experiment [20] concerns the target NADPH oxidase 5 (Homo sapiens) (UniProt Q96PH1). Nature of the experiment: compounds shifting NOX5 Amplex Red fluorescence – cell-based, HEK293-NOX5, NOX inhibitor project, primary screen (AID 1161). The settings on record: HEK293-NOX5, ionomycin, 45 min, higher = more signal.

SMILES strings stand for the structures. Active and inactive are the calls of the source. Unless noted, the rule behind the calls is not given here.

Chain of NADPH oxidase 2 (Homo sapiens) (P04839 whole entry, looked up): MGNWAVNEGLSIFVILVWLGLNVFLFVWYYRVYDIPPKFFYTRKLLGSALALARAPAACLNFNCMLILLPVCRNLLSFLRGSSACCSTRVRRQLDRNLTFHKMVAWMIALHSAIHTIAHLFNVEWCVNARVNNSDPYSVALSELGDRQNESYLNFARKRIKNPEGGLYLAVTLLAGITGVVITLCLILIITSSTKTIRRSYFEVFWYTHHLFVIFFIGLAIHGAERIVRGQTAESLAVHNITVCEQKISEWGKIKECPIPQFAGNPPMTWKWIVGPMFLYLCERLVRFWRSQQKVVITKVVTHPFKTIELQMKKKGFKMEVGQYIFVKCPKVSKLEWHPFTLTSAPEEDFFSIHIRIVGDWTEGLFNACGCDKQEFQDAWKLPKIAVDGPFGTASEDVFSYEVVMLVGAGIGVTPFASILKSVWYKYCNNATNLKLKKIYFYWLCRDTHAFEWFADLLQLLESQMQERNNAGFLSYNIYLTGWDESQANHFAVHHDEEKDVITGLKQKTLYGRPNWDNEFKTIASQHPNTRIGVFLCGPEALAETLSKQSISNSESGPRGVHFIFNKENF
Chain of NADPH oxidase 5 (Homo sapiens) (Q96PH1 whole entry, looked up): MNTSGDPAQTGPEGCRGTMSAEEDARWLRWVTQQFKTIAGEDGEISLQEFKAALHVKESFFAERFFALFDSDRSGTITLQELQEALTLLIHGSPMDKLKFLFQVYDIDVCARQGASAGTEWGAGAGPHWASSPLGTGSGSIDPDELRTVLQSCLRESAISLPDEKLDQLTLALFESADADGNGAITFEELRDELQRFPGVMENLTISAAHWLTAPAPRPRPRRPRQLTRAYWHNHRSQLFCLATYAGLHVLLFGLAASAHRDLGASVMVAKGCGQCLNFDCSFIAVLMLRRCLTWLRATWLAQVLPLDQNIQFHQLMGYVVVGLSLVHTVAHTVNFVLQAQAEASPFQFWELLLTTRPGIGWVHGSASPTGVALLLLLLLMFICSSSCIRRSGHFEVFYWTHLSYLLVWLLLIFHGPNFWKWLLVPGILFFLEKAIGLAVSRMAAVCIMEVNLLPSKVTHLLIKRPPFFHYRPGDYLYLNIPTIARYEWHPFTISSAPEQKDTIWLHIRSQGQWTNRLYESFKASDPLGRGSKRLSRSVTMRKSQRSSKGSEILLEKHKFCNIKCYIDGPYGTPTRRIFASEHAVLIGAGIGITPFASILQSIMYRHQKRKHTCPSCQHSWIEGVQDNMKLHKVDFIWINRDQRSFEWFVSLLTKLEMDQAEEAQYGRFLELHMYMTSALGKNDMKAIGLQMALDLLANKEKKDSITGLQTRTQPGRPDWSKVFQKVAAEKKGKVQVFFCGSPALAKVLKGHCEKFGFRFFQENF

Turning to `C=CC[C@@H]1C=C[C@H](Oc2ccc(C)cc2)[C@@H](COC(=O)NCc2cccc3ccccc23)O1`, the composite z-score in [1] is 0.243; in experiment [6] it was -0.142; in [7], -0.156; with Torsin-1A (Homo sapiens) [8] it was -0.0815; with Torsin-1A (Homo sapiens) [9], -0.0604; in experiment [10], 0.701. The same compound gave a composite z-score in experiment [12] of -0.0501. The z-score was -2.06 (inactive) in experiment [2]; -0.607 (inactive) in experiment [3]; -0.527 (inactive) in [4]; -0.868 (inactive) in experiment [5]; -0.575 (inactive) in experiment [11]; 2.39 (inactive) in [13]. For the same compound, the z-score in experiment [14] is 0.852 (inactive); in [15] it was -0.508 (inactive); in [16] it was 0.346 (inactive); in [17], -0.783; in experiment [18] it was 0.839 (inactive); in experiment [19], -0.187 (inactive). Also, the z-score in experiment [20] is -0.146.

Turning to `CCO[C@H](c1cc(OC)cc([N+](=O)[O-])c1OC)[C@H](C)[C@@H](OC)[C@H](C)C=CCC(=O)OC`, the composite z-score in experiment [1] was 0.018; in [6], -0.0837; in [7], -0.183; in the experiment with Torsin-1A (Homo sapiens) [8], 0.388; in the experiment with Torsin-1A (Homo sapiens) [9], 0.294; in [10] it was 0.628. In experiment [12], this compound showed a composite z-score of 0.0367. For the same compound, the z-score in [2] was -0.267 (inactive); in experiment [3], -0.378 (inactive); in experiment [4], 0.0246 (inactive); in experiment [5] it was -0.183 (inactive); in experiment [11], -0.321 (inactive); in experiment [13], 2.26 (inactive). Besides, the z-score in experiment [14] is 0.282 (inactive); in experiment [15] it was 0.528 (inactive); in experiment [16], 0.318 (inactive); in experiment [17] it was -0.421; in experiment [18], -1.73 (inactive); in experiment [19] it was -0.442 (inactive). In [20], the z-score was -1.11.

As for `CCN1C(=O)[C@H]2[C@H]3[C@H](O)[C@H](O)CC(=NO[C@H](C)c4cn([C@H](CO)Cc5ccccc5)nn4)[C@@H]3CC[C@H]2C1=O`, the composite z-score in [1] is 0.217; in [6] it was 0.307; in experiment [7], -0.105; with Torsin-1A (Homo sapiens) [8], 0.265; with Torsin-1A (Homo sapiens) [9] it was 0.556; in experiment [10] it was 0.742. Besides, in [12], the composite z-score was -0.323. Besides, the z-score is 0.399 (inactive) in [2]; 1.05 (inactive) in [3]; -0.385 (inactive) in [4]; -0.228 (inactive) in experiment [5]; -0.238 (inactive) in experiment [11]; 0.334 (inactive) in experiment [13]. The z-score in experiment [14] is 0.15 (inactive); in experiment [15], -0.0073 (inactive); in [16], 0.123 (inactive); in experiment [17] it was -0.598; in [18], 0.384 (inactive); in experiment [19], 0.293 (inactive). The z-score in [20] was -0.116.

As for `CCCNC(=O)OC[C@H]1O[C@H](CCON=C2c3cc(OC)ccc3O[C@H](c3cccc(OC)c3)[C@H]2O)C=C[C@@H]1Oc1ccc(OC)cc1`, the composite z-score was 0.298 in experiment [1]; 0.474 in experiment [6]; -0.0011 in [7]; 0.442 in the experiment with Torsin-1A (Homo sapiens) [8]; 0.818 with Torsin-1A (Homo sapiens) [9]; 0.436 in experiment [10]. Besides, the composite z-score in [12] was -0.0637. The z-score is -0.69 (inactive) in experiment [2]; 0.298 (inactive) in [3]; 4.37 (inactive) in [4]; 0.469 (inactive) in experiment [5]; 0.447 (inactive) in experiment [11]; 3.13 (inactive) in experiment [13]. Besides, the z-score in experiment [14] was 0.855 (inactive); in experiment [15], 0.431 (inactive); in experiment [16] it was 0.563 (inactive); in experiment [17], -0.641; in experiment [18], 0.461 (inactive); in experiment [19], 0.455 (inactive). In experiment [20], the z-score is -0.473.
